From PubChem BioAssay
Hits are enriched below; roughly 11% of the tested compounds scored in any of these assays.
Pf growth 96h: inhibits malaria parasite growth, 96 h; P. falciparum luciferase reporter growth, 96 h; Potency, µM (titrated, usually from 28.7 µM), without a hit: at the top dose activity change, negative = inhibition, most hits filed as inhibitors; 6.9% of 320,000 active; also: % is scaled to controls: 0 for no effect and ±100 for the full control effect
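96 h incubation, 37 C, 5% CO2, of luciferase-reporter P. falciparum-infected RBCs (2% hematocrit, 0.05% parasitemia final) with test compounds; endpoint luminescence.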
AMA1 RON2 block: inhibitors of Plasmodium falciparum AMA1-RON2 interaction; AlphaScreen AMA1-biotinylated RON2 peptide binding; Potency, µM (highest dose often 58.2 µM), inactives show at the top dose activity change, negative = inhibition, hits mostly inhibitors; 0.2% of 360,000 active; AID 720542;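 also: 0% = vehicle wells and -100% = peptide control; nearly all actives have a fitted effect of over 45% in size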
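AMA1 (3D7) with his tag at 25 nM final met compounds first, then biotinylated RON2 peptide at 25 nM; detection used donor plus acceptor beads, 10 µg/mL apiece, read by AlphaScreen after 30 min at room temperature.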
NS1 inh: inhibitors of influenza NS1 protein function | 0.4% of 270,000 active | AID 2326 | Potency, µM (highest dose often 46.1 µM), for the others: top-dose activity, positive = more growth; calls by dose curve; also: actives are rising curves; nearly all actives have a fitted effect of over 50% in size
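Growth recovery, yeast-based: influenza A NS1 expressed in S. cerevisiae causes slow growth, and suppressors are detected by OD600. The parent strain without NS1 is used as positive control.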
Pf growth 48h: P. falciparum growth inhibition at 48 hours (one generation) | P. falciparum luciferase growth in erythrocytes, 48 h | Potency, µM (series often up to 28.7 µM), for inactives: top-dose activity change, negative = inhibition, most hits filed as inhibitors | 5.9% of 310,000 active | AID 504832; also: % is scaled to controls: 0 for no effect and ±100 for the full control effect
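Luciferase-expressing P. falciparum in infected erythrocytes (2% hematocrit, 0.1% parasitemia final) in RPMI 1640/0.5% Albumax were exposed to compound for 48 hours at 37 C, 5% CO2; growth read as luminescence.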
Sm TGR inh: inhibitors of Schistosoma mansoni thioredoxin glutathione reductase | Q962Y6 | purified TGR, DTNB reduction, TNB absorbance 405 nm | Potency, µM (series often up to 114 µM), for inactives: at the highest dose activity change, negative = inhibition, hits mostly inhibitors | 3% of 360,000 active | AID 485364; also: % is scaled to controls: 0 for no effect and ±100 for the full control effect; nearly all actives have a fitted effect of over 60% in size
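TGR 20 nM + NADPH 100 uM (dispensed conc.), cpd preinc 15 min RT; start with NADPH (500 uM addition) then DTNB (15 mM addition). Kinetic TNB absorbance, 405 nm filter. Four-parameter Hill fit across titration.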
Starred values were filed as active, the others as inactive; u = inconclusive; x = not tested or not shown; [ ] = another dose, or the depositor's remark. Unless noted, calls follow the shape of the dose curve; as a rule, active = well fitted curve in the direction sought with a large enough effect; inconclusive = small, poorly fitted or top-dose-only effect, or another doubt; inactive = no such curve, though single readings can be large; an effect the other way counts as inactive or inconclusive. Potency is read from the fitted curve at half-maximal effect.

SMILES | Pf growth 96h | AMA1 RON2 block | NS1 inh | Pf growth 48h | Sm TGR inh
CC(C)(C)OC(=O)N1CCC(c2c(C(=O)NCCN3CCOCC3)cnn2-c2cccc(Cl)c2)CC1 | x | x | x | x | 1%
CNC(=S)NC1CC2CCC(C1)N2Cc1ccccc1 (centres undefined) | 174% | -1% | -6% | 8% | 0%
CCOc1ccc(S(=O)(=O)N2CCN(C(=O)Cc3n[nH]c(=O)c4ccccc34)CC2)cc1 | -18% | 8% | x | u | 8%
N#C/C(=C\c1ccc(C(=O)O)cc1)c1ccccn1 | 22% | 10% | x | 11% | 5%
Cc1ccc(CC(CC(=O)Nc2cccc(C(F)(F)F)c2)C(=O)O)cc1 (centres undefined) | 15µM* | -5% | x | 46% | 8%
CS(=O)(=O)c1ccc(-n2c(=O)n(Cc3ccccc3)c(=O)c3[nH]cnc32)cc1 | 8% | -6% | 3% | u | -5%
COc1cccc(C(=O)c2cn(CC(=O)Nc3cccc(C)c3C)c3nc(C)ccc3c2=O)c1 | x | x | x | x | -1%
C/C(=N\NC(=O)c1ccc(Cn2cc(Br)cn2)o1)c1cccc(NC(=O)C(C)(C)C)c1 | u | -2% | -10% | -30% | -2%
CCCCCCn1c(COc2ccccc2F)nnc1SCC(=O)N1c2ccccc2NC(=O)C1(C)C | 8.3µM* | -15% | u | 13µM* | 2%
CC(=C/c1ccco1)/C=N/NC(=O)c1ccncc1 | 73% | 10% | -1% | 4% | 45µM*
O=C(Nc1ccccc1)N1CCC(C(=O)N(Cc2ccco2)Cc2cccs2)CC1 | 1.7µM* | 9% | -8% | u | 0%
O=C1OC(CN2CCOCC2)CN1N=Cc1ccc([N+](=O)[O-])o1 (centres undefined) | u | 8% | x | 13µM* | -32%
O=C(Nc1ccc2[nH]c(=O)[nH]c2c1)c1cccc([N+](=O)[O-])c1 | 34% | -2% | 18% | 62% | 1%
Clc1ccc(CN2C3=NCCCN3c3ccccc32)c(Cl)c1 | 1µM* | -3% | -3% | u | -7%
CCOC(=O)CS(=O)(=O)c1ccc(O)cc1 | u | 0% | x | -6%[5.75 µM] | -2%
COC(=O)C(N)Cc1ccc(O)c(O)c1 (centres undefined) | x | -16% | 6% | u | 7.9µM*
COc1ccc(OCCC(=O)OCC(=O)NCc2ccco2)cc1 | -8% | -8% | 20% | 41% | 50µM*
C#Cc1ccc([C@H]2C=C(C(=O)N3CCN(Cc4ccccc4)CC3)O[C@@H](OCc3ccc(CO)cc3)C2)cc1 | 2.3µM* | -6% | 13% | 3.3µM* | 45µM*
O=C(CSc1ccc(Br)cc1)Nc1cccc(S(=O)(=O)N2CCOCC2)c1 | -3% | -8% | x | u | 0%
COc1cccc(N=Nc2ccc(O)c3ncccc23)c1 | u | -46% | -115% | u | -19%
CCCCNC(=O)C[C@@H]1C[C@@]2(C(=O)OCC)CCCC=C2N(Cc2ccccc2)C1=O | x | -9% | x | x | x
O=C(O)c1cc(S(=O)(=O)Nc2cccc(Oc3ccccc3)c2)ccc1Br | -11% | -11% | u | -2% | -10%
Cc1cc2nc3c(nc2cc1C)C(O)=C3O | 27% | -1% | 2% | 11% | 14µM*
COc1ccc(/C=C/C(=O)O)cc1S(=O)(=O)NCC1CCCO1 (centres undefined) | 53% | 3% | 3% | 84% | 7%
Cn1c(=O)[nH]c(=O)c2c1nc(N1CCOCC1)n2CCc1ccccc1 | 10% | -10% | -1% | 3% | x
SMILES | Pf growth 96h | AMA1 RON2 block | NS1 inh | Pf growth 48h | Sm TGR inh
CCCN(CCC)CCNC(=O)c1cc2c(-c3ccccc3F)nn(C)c2s1 | 1% | 5% | -4% | 3.3µM* | -9%
Clc1ccc(Cn2c(/C=C/c3ccco3)nc3ccccc32)cc1 | u | 6%[11.6 µM] | -24% | u | 28µM*
OCC1(CCOc2ccccc2)CCN(CCCn2cccn2)CC1 | 10µM* | -1% | 0% | 40% | 13%
CC1CC(C(=O)Nc2ccccc2)C(=O)O1 (centres undefined) | x | 0% | x | x | x
OC(CN1CCN(Cc2ccccc2)CC1)Cn1c2ccccc2c2ccccc21 (centres undefined) | 11% | -26% | -10% | 2.6µM* | -13%
COc1ccc(C2=NN(CCC(=O)NC3CCCCC3C)C(=O)CC2)cc1 (centres undefined) | x | -8% | x | x | x
COc1cccc(C2C=C(c3ccc(OC)cc3OC)Nc3nnnn32)c1 (centres undefined) | 3% | -8% | 7% | 0% | 25µM*
CCOc1ccccc1/C=C(/NC(=O)c1ccccc1)C(=O)NC(C)c1ccccc1 (centres undefined) | 10µM* | -1% | -4% | 5% | 2%
CS(=O)(=O)Oc1ccc(Br)cc1/C=C1/N=C(c2ccco2)OC1=O | 10µM* | -12% | 19% | -8% | -12%
Cn1c(COc2cccc3cccnc23)nnc1SCC(=O)O | 10µM* | 5% | 0% | 48% | 13%
CCN(Cc1nc2ccccc2c(=O)[nH]1)Cc1nc2cc(OC)c(OC)cc2c(=O)[nH]1 | -10% | 94% | -17% | u | -24%
COc1cc(OC)c(CN2CCC(CO)(CCOc3ccccc3)CC2)c(OC)c1 | 0% | -12% | 10% | u | -30%
COc1ccc(-c2nnn(Cc3ccccc3)n2)cc1 | 13µM* | -3% | -24% | 42% | 13%
C#CCOCCOCCOCCNc1nc(N2CCN(C(=O)[C@H]([C@@H](C)CC)n3cc([C@@H](N)CO)nn3)CC2)nc(N2CCN(C(=O)[C@H]([C@@H](C)CC)n3cc([C@@H](N)CC(C)C)nn3)CC2)n1 | u | 19% | 2% | u | 35µM*
Cc1ccc(C(=O)N/N=C/c2ccc([N+](=O)[O-])s2)cc1 | 24% | -24% | -32% | u | -11%
Cc1cc(C(=O)CS(=O)(=O)c2ccc(Cl)cc2)cc(C)c1O | 15% | -7% | -1% | -16% | 4.5µM*
OCCOc1ccc(CN2CCCC(N3CCN(c4ccc(F)cc4)CC3)C2)cc1 (centres undefined) | 358% | -6% | 9% | -36% | -39%
COc1cccc(-c2nc(SCc3cc(=O)c4cc(Cl)ccc4[nH]3)n[nH]2)c1 | x | x | x | x | 0%
CC(=O)N1CCc2cc(Br)cc(S(=O)(=O)CCC(=O)N3CCN(c4ccccn4)CC3)c21 | 1% | 31% | x | u | -12%
CSc1nnc(-c2ccccc2)c(-c2ccccc2)n1 | u | -5% | -1% | 12µM* | -5%
Cc1cc(Cn2ccnc2)c(C)cc1Cn1ccnc1 | u | -18% | 0% | 13µM* | -7%
Cc1nn(C(C)C(=O)NC2C(=O)N3C(C(=O)O)=C(CSc4nnnn4C)CSC23)cc1Cl (centres undefined) | 6% | 29% | x | 30% | 2.2µM*
